Compounds with a hit are over-represented: about 4.5% of the library has one in this group of screens.
ALR inh = inhibitors of human ALR sulfhydryl oxidase, primary screen, biochemical, H2O2 detection, HRP-luminol luminescence, single point; FAD-linked sulfhydryl oxidase ALR (Homo sapiens), P55789; purified ALR, DTT oxidation; inhibition, % (no concentration beside the values); 290,000 tested, 3.8% active; AID 485317, 2010;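 active means mean replicate inhibition above about 79%, with every replicate also reaching it, limit read from the data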
Rtt109 Vps75 = inhibitors of C. albicans Rtt109/Vps75 HAT, primary screen, biochemical, ThioGlo CoA-SH fluorescence, plate reader. AID 540336, 2011. inhibition, % at 34.9 µM. 330,000 tested, 0.16% active. purified Rtt109/Vps75, 4 h;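 active means inhibition of at least 50% in every replicate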
Rce1 inh = yeast Rce1p protease inhibitors, primary screen, biochemical, fluorescence, cell-free homogeneous | CAAX prenyl protease 2 (Saccharomyces cerevisiae (strain ATCC 204508 / S288c)), Q03530 | yeast membranes, quenched prenylated peptide cleavage fluorescence | calls only | 290,000 tested, 0.27% active | AID 2563, 2010;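 active means fall in fluorescence gain of 50% or more versus controls, with final raw signal at or below 3038400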
Target sequence (Q03530 whole entry, looked up): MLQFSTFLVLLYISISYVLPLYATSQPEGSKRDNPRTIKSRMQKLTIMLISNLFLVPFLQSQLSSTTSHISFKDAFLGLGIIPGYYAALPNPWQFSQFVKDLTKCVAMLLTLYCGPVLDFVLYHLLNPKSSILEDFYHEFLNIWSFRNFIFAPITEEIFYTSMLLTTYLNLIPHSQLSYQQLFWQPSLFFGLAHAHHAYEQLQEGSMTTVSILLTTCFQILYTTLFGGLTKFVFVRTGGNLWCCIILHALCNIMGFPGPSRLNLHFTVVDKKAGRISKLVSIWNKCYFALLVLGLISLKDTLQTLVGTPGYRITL
HDAC3 inhib = HDAC3 deacetylase inhibitors, primary screen, biochemical, fluorescence, cell-free homogeneous; recombinant HDAC3, fluorogenic peptide/trypsin coupled; inhibition, % at 8.3 µM; 320,000 tested, 0.15% active; AID 2718, 2010; in the data active means inhibition above about 26%, passing the limit was not always enough
GRK2 inh = compounds blocking aptamer binding on GRK2 – biochemical, human GRK2, bead flow cytometry, HTS, primary screen. Beta-adrenergic receptor kinase 1 (Homo sapiens), P25098. FAM-aptamer displacement from GRK2. inhibition of aptamer binding, % at 10 µM. 330,000 tested, 0.59% active;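 active means inhibition of aptamer binding above 40%, roughly 3 SD of noise, on plates passing a quality check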;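 further: median bead fluorescence of bound FAM aptamer so fluorescent compounds give negative values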
Efflux pump inh = inhibitors of Candida efflux pumps in yeast, primary screen, S. cerevisiae, Nile Red, multiplex; inhibition, % at 10 µM; 330,000 tested, 0.44% active; S. cerevisiae Candida pump triplex;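 active means plate passing quality check with inhibition over a set limit, or well fluorescence over plate mean plus 4 SD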;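 further: Nile Red retained in pooled yeast measured as flow cytometry median fluorescence; higher means more Nile Red kept so more efflux inhibition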
Each line names hits and unclear results; the compound was inactive in the other large screens.

CCOC(=O)Cc1csc(NC(=O)Cn2c(=O)oc3ccccc32)n1	none
C/C(N)=C(/C#N)C(=O)COC(=O)c1cc2c(s1)CCC(C)C2 (stereo not drawn)	ALR inh 96.2
Cc1nn(-c2nc3ccccc3n2Cc2ccccc2)c2c1C(=O)CC(C)(C)C2	none
O=C(NCc1ccc(OC(F)(F)F)cc1)C1CC2Cn3c(nc4ccccc43)C2N1c1ccccc1 (stereo not drawn)	none (no result: ALR inh)
CC1(C)Oc2ccc(C(=O)Nc3ccccc3)cc2N(CC#N)C1=O	none
Cc1ccc(N2NC(=O)/C(=C\c3cc4c(cc3[N+](=O)[O-])OCO4)C2=O)cc1C	ALR inh 94
CCn1cc(CNC(=S)Nc2cccc3ccccc23)cn1	none (no result: ALR inh)
Cc1ccc(S(=O)(=O)/N=C(\CCl)N2CCOCC2)cc1	ALR inh 97
COc1cc(-c2nc3cnccn3c2Nc2ccccc2)ccc1O	ALR inh inconclusive
Cc1c(OC(C)C(=O)NCc2ccncc2)ccc2c3c(c(=O)oc12)CCCC3 (stereo not drawn)	none
CCC1CCCCN1CCCNC(=O)CS(=O)Cc1nc(-c2ccc(OC)c(OC)c2)oc1C (stereo not drawn)	ALR inh 100
COc1ccccc1CNC(=O)[C@@H](NC(=O)C1CCN(C(=O)[C@@H]2CCCN2C(=O)OC(C)(C)C)CC1)C(C)C	none (no result: ALR inh)
CC(=O)NC(c1ccco1)c1cc(Cl)c2ccccc2c1O (stereo not drawn)	ALR inh 88 (no result: Rce1 inh)
CCOc1ccc(C2/C(=C(\O)c3cccc(OC)c3)C(=O)C(=O)N2c2ccccn2)cc1OC (stereo not drawn)	none
N#CC1=C(N)SC(N)=C(C#N)C1c1ccc(C(F)(F)F)cc1	none (no result: Rtt109 Vps75)
O=C(CC(=O)Nc1ccccc1[N+](=O)[O-])Nc1ccccc1[N+](=O)[O-]	none
Cc1nc(C2CCC3C4CCC5=CC(=O)CC[C@]5(C)C4CC[C@]23C)cs1 (stereo partly drawn)	Efflux pump inh 2.0 (no result: Rtt109 Vps75)
Cn1c(SCc2ccc(C#N)cc2)nnc1-c1ccncc1	none
O=C1OC[C@H](Cc2ccc3c(c2)OCO3)/C1=C\c1ccc2c(c1)OCO2	none
CC(=O)Nc1cccc(N2CCCC2=O)c1	ALR inh 99.5
CC(C)(C)CC(=O)Nc1cccc2c1CCCC2	none
Cc1cc(NC(=O)C(C)SCC(=O)NCc2ccc(F)cc2)no1 (stereo not drawn)	none (no result: ALR inh, Rce1 inh, HDAC3 inhib)
C=CCNC(=O)/C(C#N)=C\c1cc(Cl)c(OCC)c(OC)c1	ALR inh 98
NC(=O)CSc1nnc(Cc2csc(Nc3ccccc3)n2)n1Cc1ccccc1	ALR inh 78.8 (no result: Rtt109 Vps75)
CCN1C[C@@H]2[C@@H]3C(=O)N(Cc4ccccc4)C(=O)[C@@H]3[C@](Cc3ccccc3)(C1=O)N2C(=O)c1ccc(C)cc1	none (no result: ALR inh, Rce1 inh, HDAC3 inhib, GRK2 inh, Efflux pump inh)
CC1Cc2ccccc2N1C(=O)C(C)n1cc(C(F)(F)F)cc(Cl)c1=O (stereo not drawn)	none (no result: Rce1 inh)
COc1ccccc1CC(=O)Nc1ccc2c(c1)C(=O)NC2=O	none (no result: Rce1 inh)
O=C(O)c1ccc2c(c1)C(=O)N(Cc1ccc3c(c1)OCO3)C2=O	ALR inh 87.0
O=C(O)c1ccc(CSCc2ccco2)cc1	ALR inh 97.4
NC(=S)N=Nc1c(O)n(Cc2ccc(F)cc2)c2ccccc12	Rce1 inh active (no result: Rtt109 Vps75, HDAC3 inhib)
CN(C)c1ccc(N=Nc2ccccc2C(=O)OCC(=O)NCC2CCCCC2)cc1	none
Cc1cccc(C)c1N1CCN(C(=O)Cn2cncn2)CC1	none
COc1cc(/C=N/N2C(C)CCCC2C)cc(OC)c1O (stereo not drawn)	ALR inh 99.6
O=c1c(C=NCc2cccnc2)c(C(F)(F)F)[nH]n1-c1nc2ccccc2s1	ALR inh 99.0
CC(Oc1cccc(Cl)c1)C(=O)N(C)CC(=O)Nc1ccc(N2CCOCC2)cc1 (stereo not drawn)	ALR inh 93.2, HDAC3 inhib inconclusive
CCOc1cc(/C=N\NC(=O)c2c(C)nc3ccccn23)ccc1O	ALR inh 88.8
Cc1cc(N2CCCC(C(=O)Nc3cccc4ccccc34)C2)n2ncnc2n1 (stereo not drawn)	none
COC(=O)c1cccc(NC(=O)CSc2nc3cccnc3n2C)c1	ALR inh 97.9 (no result: Rce1 inh)
O=c1[nH]nc(Cc2ccccc2)c2ccccc12	none
Cc1cccc(N=Nc2cnc(N)s2)c1	ALR inh 99.4
CCOC(=O)CSC1=C(C#N)C(=O)NC(c2ccc(OC)cc2)S1 (stereo not drawn)	ALR inh 98
